Measurements published in the supplement of paper PMC5499739.
Over roughly 16,000 sequences, “Z-score” has its median near -0.37; the highest 2% begin near 3.1. The entries come from a sample that favours the highest values as a whole.

Test system: RBM10 RRM1-ZnF-RRM2 (GST-tagged construct)
Assay: RNAcompete 7-mer binding Z-score; higher = stronger binding preference
How it was run: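 A designed pool of 241 399 RNAs, each up to 41 nt and transcribed from microarray-derived DNA templates, was used at 1.5 nmol with 20 pmol of GST-tagged RBM10 constructs. The mixture, in 1 ml Hepes pH 7.8 buffer with KCl, NaCl, glycerol, DTT, BSA and glutathione Sepharose beads, was held 30 min at 4°C and then washed four times for 2 min at 4°C. Bound RNA was read out by microarray hybridisation, and enrichment of each heptamer motif was scored as a one-sided Z-score over the probes carrying it.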

Row | Sequence | RNAcompete 7-mer binding Z-score
1 | UGGGACG | 2.27
2 | GUGGCGC | 1.46
3 | CCGGGUG | 1.62
4 | UUUGAUG | -0.358
5 | AAGUCUU | -0.697
6 | GUGGAAA | 2.46
7 | UCGGAUG | 0.512
8 | ACGGGAU | 1.88
9 | GGUGGGA | 3.75
10 | UGAUUGA | 0.00216
11 | CCGGUGC | -0.136
12 | CAAUGGA | 1.4
13 | AACGGGU | 3.25
14 | AAAUGGG | 4.04
15 | AGGUAGA | 2.42
16 | UAAGGGG | 3.11
17 | UUCUUAU | -0.744
18 | AAUAUGG | 1.27
19 | AGGCAGG | 1.77
20 | ACCCUCA | -0.846
21 | AAGGUGC | 2.55
22 | AGGGUCA | 1.51
23 | AUGAAGG | 2.82

Row | Sequence | RNAcompete 7-mer binding Z-score
24 | UCUGGUC | -0.522
25 | UGUAGAG | 0.978
26 | CCGGACC | -0.712
27 | GCUAAUA | -0.282
28 | CGGAAUA | 0.65
29 | UCACAAG | -0.256
30 | GGGAAUG | 3.43
31 | GGAGGGU | 3.8
32 | ACGAGGC | 0.742
33 | CGGGAAC | 1.5
34 | AUCAGCA | -0.395
35 | ACAUGGA | 1.76
36 | GAGGUAA | 2.53
37 | GGGUGCA | 3
38 | GUGGGAG | 3.99
39 | GCGGAGG | 3.25
40 | UAUGGGA | 2.76
41 | GGGGGAA | 2.61
42 | CGGAAGA | 0.862
43 | CGUGGGU | 2.43
44 | UUGUGGG | 2.44
45 | GGGACCA | 1.9
46 | GGAGCGG | 4.19

Row | Sequence | RNAcompete 7-mer binding Z-score
47 | GGUGGGU | 3.47
48 | CGUGGGG | 3.57
49 | UGAUUCC | -0.668
50 | CUCCGAC | -0.664
51 | CAAGUGA | 0.228
52 | GGGUAAG | 3.97
53 | GACUGUG | -0.198
54 | AAUAGGA | 1.57
55 | AGGAUAG | 2.21
56 | GAUGGGA | 3.8
57 | CGUCAUA | -0.519
58 | ACGGAAC | 0.785
59 | UGGUAGU | 0.585
60 | CUGGGUA | 1.78
61 | CGGUGGG | 3.18
62 | UAGUGGA | 1.52
63 | GUGGAGU | 2.86
64 | AAGGAAA | 3.21
65 | UGGGGGG | 3.39
66 | GCGUGUC | -0.235
67 | AAAGAAC | -0.0343
68 | UCAAUGC | -0.533
69 | ACAGUAA | 0.0677

Row | Sequence | RNAcompete 7-mer binding Z-score
70 | CCCAGCU | -0.657
71 | AGGUAAA | 2.1
72 | GAUGAGG | 3.6
73 | CGGGGUU | 2.23
74 | CAUGGCC | -0.344
75 | UAUUCAA | -0.606
76 | GGUGUGU | 1.42
77 | AUUGGUG | 1.84
78 | GAGGGGG | 2.83
79 | GAGUGGA | 3.07
80 | GGAGGGG | 4.18
81 | UAGCGAG | 0.694
82 | AUGGAAA | 2.62
83 | UUUAGGG | 1.51
84 | UUAGGGG | 2.07
85 | UUGGUGA | 1.39
86 | UCUUUUG | -0.632
87 | UGCGGUC | -0.00512
88 | ACCCAGG | -0.173
89 | GUGGGCG | 3.37
90 | GGAGUCA | 1.05
91 | UGCACAU | -0.362
92 | AAGUGGG | 3.5

Row | Sequence | RNAcompete 7-mer binding Z-score
93 | UGAAUGG | 2.22
94 | GGGAGGG | 4.06
95 | GUCUCCU | -0.694
96 | GGCGAAA | 1.35
97 | AAAUGUA | 0.0859
98 | AAGGUAU | 2.03
99 | GUAGUGA | 1.1
100 | AGGAGGC | 1.72
101 | AGGGGAC | 1.97
102 | CUAGACA | -0.621
103 | AGAACGG | 1.84
104 | ACCUACA | -0.814
105 | UGGGGGC | 3.18
106 | CCGAACU | -0.839
107 | UCGGUGA | 0.479
108 | GGAAAUC | 0.931
109 | UUGAGGG | 3.15
110 | UUGGGGC | 2.04
111 | GUUGGGA | 3.05
112 | UCUUCGG | -0.657
113 | GAUAAGU | 0.0969
114 | AGGGCGG | 2.23
115 | GAGUAGG | 3.6

Row | Sequence | RNAcompete 7-mer binding Z-score
116 | CAGGGAG | 3.08
117 | UCGGGUG | 1.96
118 | AUUCUCC | -0.679
119 | GAGGGUG | 3.5
120 | CAUCCCA | -0.486
121 | GGGAGUG | 3.84
122 | UGGUACA | 0.949
123 | AGAGCGA | 0.581
124 | AGGGUAG | 3.71
125 | GGGGUAU | 2.98
126 | UGGGAAA | 2.49
127 | GGUAAUU | 0.789
128 | GGGUAAA | 3.9
129 | CUGGAGG | 1.11
130 | UGGAUGA | 1.82
131 | GUGGCCA | 0.403
132 | GCGUGUG | 0.618
133 | CGAGGGA | 3.11
134 | UAUCACG | -0.435
135 | CAUGCUU | -0.861
136 | GUGUGGU | 1.87
137 | GUUAGUG | 0.953
138 | CGGGAGG | 2.96

Row | Sequence | RNAcompete 7-mer binding Z-score
139 | AAAAUGG | 2.68
140 | UGGGGAC | 2.28
141 | AAGAUAA | -0.0233
142 | UUUGAUC | -0.719
143 | AUGGGUA | 3.71
144 | UAGGGGA | 3.81
145 | UCAACCC | -0.752
146 | ACGAUAC | -0.413
147 | GGGCGAC | 1.94
148 | GGGAAUU | 1.91
149 | UCACAAU | -0.511
150 | GGGUGAG | 4.12
151 | UGGAGGC | 2.16
152 | CAAUGGU | 1.25
153 | AAGAAGA | 1.03
154 | CGGGGAG | 2.54
155 | UGGGCGG | 3.38
156 | AGGGUUC | 0.996
157 | UGUGGGG | 3.75
158 | GACCCCC | -0.551
159 | GGAGGAG | 2.84
160 | CAGGGUA | 2.88
161 | AAGUUAC | -0.289

Row | Sequence | RNAcompete 7-mer binding Z-score
162 | UUAAAGC | -0.439
163 | GGGUACU | 2.05
164 | GCACGCG | -0.0598
165 | UCAUUAU | -0.621
166 | ACAGGGG | 3.19
167 | AGUUCCU | -0.77
168 | UAUGUCC | -0.785
169 | UGACGCA | -0.107
170 | CAACUAC | -0.628
171 | GAGGGCU | 1.27
172 | AGAUGGU | 1.63
173 | AAUGGGC | 2.92
174 | GUGGGUU | 2.54
175 | GUGGGUA | 3.07
176 | CGUGGGC | 2.21
177 | AAUAGGG | 3.5
178 | GCGGUGA | 1.39
179 | GCACUAG | -0.0161
180 | GGACUUG | 0.319
181 | GAAGGGC | 3.32
182 | GAUUCCA | -0.519
183 | UUCAAUA | -0.151
184 | UACCUGC | -0.887
